# In PMC5540273 (PLoS ONE, 2017):
# How the values were obtained:
# Settings in all cases: concentration: 1 μM, replicates: in singlicate; n = 1
# PIKFYVE = tested on: PIKFYVE
# PIM1 = tested on: PIM1
# PIM2 = tested on: PIM2
# PIM3 = tested on: PIM3
# PIP5K1A = tested on: PIP5K1A
# PIP5K1C = tested on: PIP5K1C
# PIP5K2B = tested on: PIP5K2B
# PIP5K2C = tested on: T1, PIP5K2C
# T1 construct: gene PIP4K2C
# PKAC-alpha = tested on: T2, PKAC-alpha
# T2 construct: gene PRKACA
# PKAC-beta = tested on: T3, PKAC-beta
# T3 construct: gene PRKACB
# PKMYT1 = tested on: PKMYT1
# PKN1 = tested on: PKN1
# PKN2 = tested on: PKN2
# PLK1 = tested on: PLK1
# PLK2 = tested on: PLK2
# PLK3 = tested on: PLK3
# PLK4 = tested on: PLK4
# PRKCD = tested on: PRKCD
# PRKCE = tested on: PRKCE
# PRKCH = tested on: PRKCH
# 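Further: KINOMEscan kinase panel screen.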
Compound,%Inh (PIKFYVE) [%],%Inh (PIM1) [%],%Inh (PIM2) [%],%Inh (PIM3) [%],%Inh (PIP5K1A) [%],%Inh (PIP5K1C) [%],%Inh (PIP5K2B) [%],%Inh (PIP5K2C) [%],%Inh (PKAC-alpha) [%],%Inh (PKAC-beta) [%],%Inh (PKMYT1) [%],%Inh (PKN1) [%],%Inh (PKN2) [%],%Inh (PLK1) [%],%Inh (PLK2) [%],%Inh (PLK3) [%],%Inh (PLK4) [%],%Inh (PRKCD) [%],%Inh (PRKCE) [%],%Inh (PRKCH) [%]
CCCCCc1nc2c(N)ncnc2n1CCCCC [SKF-97255],0,0,5,7,1,0,0,0,24,0,0,0,0,19,18,27,25,18,0,7
Cc1nnc(-c2ccc3occ(-c4ccc(C(C)O)cc4)c3c2)o1 (stereo not drawn),0,24,80,31,0,4,27,17,7,17,0,0,0,2,0,0,21,11,0,0
Cc1cccc(-c2nc(Nc3ccc4ncsc4c3)c3ccccc3n2)n1 [GW867588],54,9,0,16,27,4,0,18,11,21,9,14,0,12,19,16,14,7,27,0
N#Cc1c(N2CCOCC2)sc(-c2ccn[nH]2)c1-c1ccc(Cl)cc1,44,18,0,16,0,0,7,0,0,0,10,17,0,24,20,15,19,0,0,2
CCn1cnc2c(N)ncnc21 [GW345098],0,0,0,0,0,0,0,0,8,14,5,20,0,0,7,18,27,0,18,9
COC(=O)Nc1nc2cc(Oc3ccc(NC(=O)Nc4cc(F)ccc4F)cc3)ccc2[nH]1.Cl [GW701424],31,13,0,2,41,9,14,40,0,0,0,0,0,0,0,0,0,0,12,5
COc1ccc(Nc2ncc(C#N)c(Nc3ccccc3C(N)=O)n2)cc1N1CCN(C)CC1.Cl [GSK1558669],94.4,97.4,0,93.3,56,65,90,90.6,76,76,41,83,78,100,100,100,99.8,94,94.4,86
Cc1cccc(-c2nc(-c3ccc(S(C)(=O)=O)cc3)sc2-c2ccncc2)c1,25,13,2,12,22,2,55,0,0,0,20,17,0,0,8,6,10,24,7,10
O=c1cc(N2CCOCC2)nc2n(Cc3cccc(Cl)c3Cl)c(C3CC3)nn12 [GSK2358994],0,0,22,0,0,0,0,0,25,5,0,2,0,0,0,16,9,0,33,0
Cc1nnc(-c2ccc(C)c(-c3ccc(C(=O)Nc4ccc(NS(C)(=O)=O)cc4)cc3)c2)o1 [GW702865],4,0,0,0,52,26,17,18,0,0,0,28,15,0,0,7,6,0,0,0
COc1cc2c(cc1OC[C@@H](O)CO)ncc1c3ccc(C#N)cc3[nH]c21,56,0,81,35,38,47,42,76,0,0,0,0,33,0,0,0,9,5,62,0
COc1ccc(COc2cc(-n3cnc4ccccc43)sc2C(N)=O)cc1 [GSK1024304],0,11,0,0,17,45,5,3,0,0,0,0,0,97.4,90,86,4,4,0,0
